VHR inh abs: inhibitors of human VHR1 phosphatase (DUSP3). 290,000 tested, 0.52% active. recombinant VHR phosphatase, pNPP absorbance. inhibition, % at 13.3 µM; in the data active = inhibition above about 50%
CCHF vOTU inh-1: blocks the CCHF virus ovarian tumor domain protease; AID 651958; 370,000 tested, 0.55% active; inhibition, % at 11.5 µM; CCHFV vOTU protease, Pep-AMC fluorescence; note: 0% = vehicle wells with enzyme and 100% = no enzyme wells
Vc quorum ag: induces V. cholerae light production without autoinducers; V. cholerae BH1578 lux reporter, luminescence, 6 h; AID 588436; 350,000 tested, 0.16% active; activation, % at 18.7 µM; in the data active = activation mostly above about 9.7%, no sharp cut-off
TcdB GH inh: TcdB glycohydrolase inhibition. P18177. TcdB glycohydrolase enzymatic assay, plate reader. inhibition, % at 9.99 µM. 350,000 tested, 0.24% active. AID 652162; in the data active = inhibition above about 10%
Target sequence (P18177 whole entry, looked up): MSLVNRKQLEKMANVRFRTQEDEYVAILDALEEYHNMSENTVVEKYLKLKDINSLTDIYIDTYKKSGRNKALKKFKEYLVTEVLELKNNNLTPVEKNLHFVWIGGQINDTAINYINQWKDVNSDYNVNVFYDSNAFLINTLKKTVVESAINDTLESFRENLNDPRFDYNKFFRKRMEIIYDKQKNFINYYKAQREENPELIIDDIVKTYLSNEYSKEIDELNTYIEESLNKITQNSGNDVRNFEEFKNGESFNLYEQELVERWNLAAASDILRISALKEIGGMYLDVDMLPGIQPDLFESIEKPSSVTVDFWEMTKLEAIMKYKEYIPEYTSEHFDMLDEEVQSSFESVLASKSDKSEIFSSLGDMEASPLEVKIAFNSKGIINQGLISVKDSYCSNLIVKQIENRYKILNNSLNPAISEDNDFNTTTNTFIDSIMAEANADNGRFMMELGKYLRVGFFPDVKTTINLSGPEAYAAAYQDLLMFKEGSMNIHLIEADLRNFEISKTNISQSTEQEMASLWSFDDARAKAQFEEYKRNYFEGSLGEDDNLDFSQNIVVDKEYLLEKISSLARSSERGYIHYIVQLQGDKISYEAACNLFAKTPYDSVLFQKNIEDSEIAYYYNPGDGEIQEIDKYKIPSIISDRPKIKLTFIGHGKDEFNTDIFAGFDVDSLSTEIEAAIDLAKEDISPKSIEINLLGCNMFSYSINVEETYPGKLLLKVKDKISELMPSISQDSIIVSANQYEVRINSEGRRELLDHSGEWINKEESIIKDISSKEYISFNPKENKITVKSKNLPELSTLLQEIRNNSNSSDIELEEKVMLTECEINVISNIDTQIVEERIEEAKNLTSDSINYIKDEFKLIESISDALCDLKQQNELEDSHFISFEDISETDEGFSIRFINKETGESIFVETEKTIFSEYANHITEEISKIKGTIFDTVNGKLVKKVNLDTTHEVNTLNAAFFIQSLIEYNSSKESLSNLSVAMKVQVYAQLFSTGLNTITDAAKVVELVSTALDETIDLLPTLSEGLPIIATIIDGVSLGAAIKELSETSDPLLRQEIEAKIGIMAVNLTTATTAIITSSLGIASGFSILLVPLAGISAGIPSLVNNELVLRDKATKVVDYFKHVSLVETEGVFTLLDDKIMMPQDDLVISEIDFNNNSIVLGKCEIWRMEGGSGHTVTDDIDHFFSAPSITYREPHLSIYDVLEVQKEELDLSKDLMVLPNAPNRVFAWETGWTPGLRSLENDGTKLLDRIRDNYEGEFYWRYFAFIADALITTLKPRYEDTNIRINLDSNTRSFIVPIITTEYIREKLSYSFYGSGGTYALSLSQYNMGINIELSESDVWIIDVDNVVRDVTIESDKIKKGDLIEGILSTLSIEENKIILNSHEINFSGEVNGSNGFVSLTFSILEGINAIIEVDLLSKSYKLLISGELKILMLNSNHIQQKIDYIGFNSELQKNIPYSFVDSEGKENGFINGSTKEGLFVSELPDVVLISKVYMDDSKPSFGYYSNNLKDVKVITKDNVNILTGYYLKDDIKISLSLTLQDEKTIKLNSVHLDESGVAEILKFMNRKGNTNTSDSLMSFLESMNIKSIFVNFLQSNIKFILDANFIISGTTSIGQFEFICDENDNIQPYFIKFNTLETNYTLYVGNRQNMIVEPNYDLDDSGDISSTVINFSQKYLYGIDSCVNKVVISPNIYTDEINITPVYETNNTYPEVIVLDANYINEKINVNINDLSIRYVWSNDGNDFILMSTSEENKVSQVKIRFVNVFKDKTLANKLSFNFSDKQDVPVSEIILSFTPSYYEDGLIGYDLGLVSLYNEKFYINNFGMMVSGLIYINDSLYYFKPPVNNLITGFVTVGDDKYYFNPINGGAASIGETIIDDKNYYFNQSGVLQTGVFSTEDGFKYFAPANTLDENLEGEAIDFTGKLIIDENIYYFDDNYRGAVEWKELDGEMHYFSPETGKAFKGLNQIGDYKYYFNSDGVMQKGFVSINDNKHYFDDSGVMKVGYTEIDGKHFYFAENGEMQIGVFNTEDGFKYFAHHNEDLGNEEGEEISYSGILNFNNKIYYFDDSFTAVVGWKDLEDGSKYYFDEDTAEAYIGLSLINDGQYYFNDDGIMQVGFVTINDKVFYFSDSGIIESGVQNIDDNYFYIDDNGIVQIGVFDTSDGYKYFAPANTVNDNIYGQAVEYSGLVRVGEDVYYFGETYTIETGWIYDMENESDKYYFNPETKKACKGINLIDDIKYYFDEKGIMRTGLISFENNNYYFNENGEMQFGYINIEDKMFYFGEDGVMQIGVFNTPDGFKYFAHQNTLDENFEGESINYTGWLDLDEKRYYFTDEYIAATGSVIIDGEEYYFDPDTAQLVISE
PrPC TRFRET: cell surface PrPC inhibition, primary TR-FRET screen. TR-FRET read-out. inhibition, % at 13.8 µM. 370,000 tested, 0.43% active; in the data active = inhibition above about 24%; note: 0% = median of the test wells and 100% = reference compound wells
PriA SSB inh: blocks PriA binding to SSB C-terminal tail. AlphaScreen SSBct-PriA binding, biotinylated peptide. inhibition, % at 33 µM. 430,000 tested, 0.6% active; in the data active = inhibition mostly above about 37%, no sharp cut-off; inactive = mostly below about 20%;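 note: plate controls were negative control peptide for no effect and reference peptide for full effect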
CCHF vOTU inh-2: CCHFV vOTU protease inhibition, confirmation; shares compounds with CCHF vOTU inh-1; Recombinant CCHFV vOTU, Pep-AMC fluorescence; inhibition, % at 11.5 µM; 1,900 tested, 17% active
Numbers without * were called inactive; i = inactive; nt = not tested or not shown. Shown are actives, neighbours in structure and some others; about 1.5% of the full set was active somewhere. Cut-off read from the data, not from the text of the source, unless noted: active = inhibition above about 30%; inactive = the rest.

SMILES	VHR inh abs	CCHF vOTU inh-1	Vc quorum ag	TcdB GH inh	PrPC TRFRET	PriA SSB inh	CCHF vOTU inh-2
O=C(Nc1ccn2nccc2c1)c1ccc2ncsc2c1	nt	nt	nt	nt	nt	-2	nt
COc1ccccc1Nc1nnc(C)c(=O)[nH]1	18	8	i	nt	-8	-6	nt
Cc1onc(-c2ccccc2)c1C(=O)NN=Cc1c[nH]c2ccccc12	nt	nt	nt	nt	nt	5	nt
O=C(O)c1cc(-c2ccc(-c3ccccc3)cc2)on1	nt	nt	nt	nt	nt	-5	nt
CC1(C)CS(=O)(=O)N(c2ccc(Cl)c(C(=O)NCc3ccccn3)c2)C1=O	nt	nt	nt	nt	nt	-9	nt
COc1ccc(C(=O)N(Cc2ccco2)Cc2cccs2)c(O)c1	-12	34*	-10	nt	-8	5	-1
COC(COC(N)=O)C1=C(N2CC2)C(=O)C(C)=C(N2CC2)C1=O (centres undefined)	nt	32*	6	-5	-25	2	13
O=C(c1ccc2nc(-c3ccco3)c(-c3ccco3)nc2c1)N1CCN(c2ccccc2)CC1	-5	48*	-2	nt	-24	13	-8
COc1ccccc1OCCNC(=O)c1ccc(Nc2nn3c(=O)c4ccccc4nc3s2)cc1	nt	nt	nt	nt	nt	-2	nt
CCOC(=O)N1CCN(c2ccc(C(C)=O)cc2F)CC1C (centres undefined)	22	31*	-1	nt	12	5	-3
CCNC1=C(Cl)C(=O)c2ccccc2C1=O	-2	53*	i	nt	-54	21	48*
C/C(Cl)=C\Cn1c(N2CCCCCC2)nc2c1c(=O)n(C)c(=O)n2C	-1	31*	3	nt	9	3	-11
COc1ccc(-c2c(C)nn3c(NN)cc(C)nc23)cc1OC	nt	nt	nt	nt	nt	25	nt
O=C(CSCc1ccccc1)N1CCC(n2c(=O)[nH]c3ccc(F)cc3c2=O)CC1	nt	nt	nt	nt	nt	0	nt
CCCN1CCCc2cc(CCNC(=O)C(=O)Nc3ccccc3OCC)ccc21	nt	nt	nt	nt	nt	58	nt
CS(=O)(=O)N1CCCC(C(=O)Nc2cccc(F)c2)C1 (centres undefined)	-14	-7	-1	1	-5	-6	nt
Cc1nccn1S(=O)(=O)c1cc([N+](=O)[O-])ccc1Cl	2	6	i	nt	-16	2	nt
COc1ccc2ccccc2c1C1NC(=O)N(Cc2ccccc2)C(C)=C1C(=O)OC(C)C (centres undefined)	nt	nt	nt	nt	nt	21	nt
CC1(C(=O)NCc2cccc(C(F)(F)F)c2)CCN1Cc1ccc(-c2ccccc2)o1 (centres undefined)	nt	34*	-1	0	13	nt	18
C[C@@H]1CCCCO[C@H](CN(C)Cc2ccc(Cl)c(Cl)c2)[C@H](C)CN([C@@H](C)CO)C(=O)c2cc(NC(=O)Nc3ccc(F)cc3)ccc2O1	nt	31*	i	2	-6	nt	-14
CCOC(=O)C1CCN(c2c(Nc3ccc4c(c3)OCCO4)c(=O)c2=O)CC1	47	6	0	-20	-2	-10	nt
COc1cn(CC(=O)Nc2ccc3c(c2)OCCO3)c(CO)cc1=O	nt	nt	nt	nt	nt	-18	nt
O=S(=O)(Nc1cc(Sc2cccc3cccnc23)c(O)c2ccccc12)c1ccc(F)cc1	2	83*	nt	-1	15	104	-5
CCOC(=O)N1CCCC1CS(=O)(=O)c1ccccc1 (centres undefined)	nt	nt	nt	nt	nt	4	nt
CC1=NN(c2ccc(C)cc2C)C(=O)C1C(c1ccccc1O)C1C(=O)N(c2ccc(C)cc2C)N=C1C (centres undefined)	3	44*	0	nt	5	13	-24
SMILES	VHR inh abs	CCHF vOTU inh-1	Vc quorum ag	TcdB GH inh	PrPC TRFRET	PriA SSB inh	CCHF vOTU inh-2
CCOc1ccc(-c2csc(SCc3ccc(C(=O)O)o3)n2)cc1	nt	nt	nt	nt	nt	15	nt
O=C(COC(=O)c1ccc([N+](=O)[O-])s1)c1ccc[nH]1	nt	58*	-7	1	-19	-4	49*
O=C(Cc1ccccc1)Nc1cc(Cl)ccc1Sc1ccccc1	5	30*	-1	nt	7	0	-13
O=C(CCCN1C(=O)c2cccc3cccc(c23)C1=O)Nc1ccc(N2CCOCC2)cc1	nt	nt	nt	nt	nt	-16	nt
Cc1ccc(-c2nc3ccc(Cl)cn3c2Cc2ccccc2C(F)(F)F)cc1	nt	32*	nt	1	-3	nt	-10
COc1ccc(OCc2cc(C(=O)NC3CCOCC3)no2)c2ccccc12	8	61*	-4	0	2	6	22
CCOC(=O)C1=C(C)N(CCCCCC(=O)O)C(=O)NC1c1cccc([N+](=O)[O-])c1 (centres undefined)	28	4	-1	1	-1	-5	nt
CC(C)Oc1ccc(-c2noc(-c3cc(-c4ccccc4)n[nH]3)n2)cc1	nt	nt	nt	nt	nt	-4	nt
CCc1cc(-c2cnnn2Cc2ccccc2)ccc1-c1cn(CC(C)C)nn1	nt	30*	-1	1	3	nt	-10
CCN(Cc1ccccc1)c1ccc(/C=N/N2CCOCC2)cc1	6	7	-2	-13	3	nt	nt
CC(=O)N(C)c1ccc(N=Cc2cc3c(cc2[N+](=O)[O-])OCO3)cc1	nt	34*	0	0	-15	15	31*
CCOC(=O)c1c(N)sc2c1CCC(CC)C2 (centres undefined)	2	3	nt	0	-2	-1	nt
CS(=O)(=O)NC[C@@H](c1cccnc1)N1CCN(c2ccccc2F)CC1	nt	nt	nt	nt	nt	-6	nt
CC1(Cc2ccc(F)cc2)C(=O)Nc2ccc(S(=O)(=O)NC3CCCCC3)cc21 (centres undefined)	nt	44*	-1	-7	22	nt	-6
O=C(Nc1ncc([N+](=O)[O-])s1)C1CCN(S(=O)(=O)c2cnc[nH]2)CC1	-7	31*	i	2	-41	3	-1
Cc1cc(=O)c2c(o1)C(=O)c1occc1C2=O	nt	106*	0	-6	-18	5	48*
Cc1ccccc1-c1cc2c(nn1)-c1ccccc1C2=O	17	96*	1	nt	-18	12	94*
NS(=O)(=O)c1ccc(N/N=C2/CCCCC2C2CCCCC2)c([N+](=O)[O-])c1 (centres undefined)	0	28	0	0	3	nt	nt
CN(C)c1ccc(-c2[nH][nH]c(=O)c2NC(=O)c2ccc3ccccc3n2)cc1	nt	105*	nt	0	-4	nt	-11
Cc1cc(C(=O)N/N=C2\CC(=O)c3ccccc32)c(C)n1-c1ccc(F)cc1	9	61*	i	0	-4	nt	19
O=C(O)CN1C(=O)/C(=C\c2cc(Br)ccc2OCc2ccc([N+](=O)[O-])cc2)SC1=S	11	32*	1	-6	-14	19	19
COC(=O)/C=C1\OCc2cc(OC)c(OC)cc21	nt	37*	nt	1	-3	nt	1
O=C1OCCN1/N=C/c1ccc([N+](=O)[O-])o1	-7	35*	8	0	-42	nt	0
CC1CCN(C(=O)c2ccc(CNS(=O)(=O)c3ccc(C(C)(C)C)cc3)cc2)CC1	nt	33*	i	0	7	4	-2

Screening results from PubChem BioAssay.
